# DT40 TDP1 no CPT: qHTS for Inhibitors of human tyrosyl-DNA phosphodiesterase 1 (TDP1): qHTS in cells in absence of CPT. DT40 Tdp1-/- hTDP1 cells, no CPT, ATP luminescence, 48 h. Potency, µM (highest dose often 46.2 µM), actives largely listed as inhibitors. 15% of 420,000 active. AID 686978, 2013; further: nearly all actives have a fitted effect of over 55% in size
#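 Stably hTDP1-transfected Tdp1-null chicken DT40 cells were treated with library compounds minus camptothecin and grown for at least 48 hr at 37 °C, after which cellular ATP was quantified by luminescence.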
# TDP1 block: qHTS Assay for Inhibitors of Tyrosyl-DNA Phosphodiesterase (TDP1); Tyrosyl-DNA phosphodiesterase 1 (Homo sapiens), Q9NUW8; recombinant TDP1, AlphaScreen DNA substrate cleavage; Potency, µM (titrated, usually from 130 µM), usual class: inhibitors; 0.28% of 350,000 active; AID 485290, 2010; further: nearly all actives have a fitted effect of over 40% in size
# Target sequence (Q9NUW8 whole entry, looked up): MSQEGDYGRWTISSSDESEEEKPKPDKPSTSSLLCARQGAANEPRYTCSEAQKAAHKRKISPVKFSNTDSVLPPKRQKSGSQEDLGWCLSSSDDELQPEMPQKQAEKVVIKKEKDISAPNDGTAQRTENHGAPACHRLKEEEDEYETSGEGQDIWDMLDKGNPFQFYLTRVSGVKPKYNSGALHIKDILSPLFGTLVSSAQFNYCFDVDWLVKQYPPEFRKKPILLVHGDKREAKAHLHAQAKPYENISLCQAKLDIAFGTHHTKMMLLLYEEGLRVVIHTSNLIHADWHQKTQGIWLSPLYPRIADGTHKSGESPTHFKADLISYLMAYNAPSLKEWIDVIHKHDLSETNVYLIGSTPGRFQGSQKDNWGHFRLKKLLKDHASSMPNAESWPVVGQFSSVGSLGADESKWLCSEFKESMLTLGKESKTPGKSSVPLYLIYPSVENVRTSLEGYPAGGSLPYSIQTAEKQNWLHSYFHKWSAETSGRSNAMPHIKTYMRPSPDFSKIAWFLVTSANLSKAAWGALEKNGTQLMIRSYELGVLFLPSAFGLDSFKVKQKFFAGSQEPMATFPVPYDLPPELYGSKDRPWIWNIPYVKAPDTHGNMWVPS
#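 E. coli-derived human Tdp1, 1 nM final. Cpd preinc 15 min RT; substrate 15 nM final, 5 min RT; AS bead mix 10 ug/ml final, 10 min RT. Signal loss = tyrosine-FITC cleavage. No-enzyme wells = max signal.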
# ELG1 repair inh: qHTS screen for small molecules that inhibit ELG1-dependent DNA repair in human embryonic kidney (HEK293T) cells expressing luciferase-tagged ELG1. HEK293T ELG1-luciferase reporter, luminescence, 16 h; DNA damage induced by 5-fluorouridine. Potency, µM (top dose mostly 46.1 µM), actives largely listed as inhibitors. 2.3% of 330,000 active; further: nearly all actives have a fitted effect of over 55% in size
#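 Cells (2,000 per well) received 5-fluorouridine plus test compound or DMSO and were incubated 16 hr at 37 °C, 5% CO2. Luciferase activity was read by luminescence 30 min after ONE-Glo addition; signal suppression marked inhibition of damage-induced ELG1 function.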
# IL1B secr inh: qHTS for Inhibitors of Inflammasome Signaling: IL-1-beta AlphaLISA Primary Screen; 4.7% of 360,000 active; AID 743279, 2014; activity change, % at 57.5 µM; THP-1 LPS/ATP IL-1B secretion, AlphaLISA, 16 h; active compounds read low; in the data active means activity change below about -50%; inconclusive means mostly about -30% to -49%
#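 THP-1 cells pretreated 1 hr with compounds (up to 57.5 uM final), then stimulated with LPS (250 ng/mL final) plus ATP (1.25 mM final); secreted IL-1B measured by AlphaLISA after 16 hr, decreased signal indicating inhibition.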
# Giardia kill: Small Molecules that selectively kill Giardia lamblia: qHTS | Giardia lamblia trophozoite viability | 0.15% of 340,000 active | activity change, % at 7.66 µM, hits read low; in the data active means activity change below about -80%; inconclusive means between about -30% and that limit;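 further: parasites exposed to compound for two days anaerobically before the ATP read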
#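 Luminescence from cellular ATP indicates surviving trophozoites (100 cells/well) following 48 hrs anaerobic compound treatment at 37 deg C; signal develops 15-30 min at room temperature.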
# DT40 TDP1 CPT: qHTS for Inhibitors of human tyrosyl-DNA phosphodiesterase 1 (TDP1): qHTS in cells in presence of CPT | chicken DT40 Tdp1-/-;hTDP1 cells + 20 nM CPT, ATP luminescence, 48 h | Potency, µM (top dose mostly 46.2 µM), most hits filed as inhibitors | 12% of 420,000 active | AID 686979, 2013; further: nearly all actives have a fitted effect of over 55% in size
#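 Chicken DT40 Tdp1-/- cells complemented with human TDP1, 400 cells/well, exposed to compounds plus 20 nM camptothecin for at least 48 h at 37 C; viability read as ATP content by CellTiter-Glo luminescence.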
# A number is an active result; 0 = inactive; ? = inconclusive; - = no result given; [ ] = remark or other dose. In the library only some 19% were active in any assay of this set; here they are far more common. Unless noted, the call rests on the fitted dose curve; in most records, active means well fitted curve in the direction sought with a large enough effect; inconclusive means small, poorly fitted or top-dose-only effect, or another doubt; inactive means no such curve, though single readings can be large; an effect the other way counts as inactive or inconclusive.
SMILES,DT40 TDP1 no CPT,TDP1 block,ELG1 repair inh,IL1B secr inh,Giardia kill,DT40 TDP1 CPT
NC(=O)c1ccc2c(c1)S(=O)(=O)c1ccccc1C2=O,16.4µM,0,0,0,0,0
O=C(CCN1C(=O)/C(=C/c2ccccc2F)SC1=S)NCCCn1ccnc1,0,0,0,0,0,0
COCCN(C(=O)COC(=O)c1cccc2ccccc12)c1c(N)n(Cc2ccccc2)c(=O)[nH]c1=O,0,0,0,0,0,0
Cc1ccc(NC(=O)c2ccc(Cl)cc2[N+](=O)[O-])nc1,3.26µM,0,0,0,0,3.26µM
O=C(NCC1COc2ccccc2O1)c1cccc(S(=O)(=O)N2CCN(c3ccccc3)CC2)c1 (centres undefined),20.6µM,0,?,0,0,18.4µM
Cc1onc(-c2c(F)cccc2Cl)c1C(=O)O/N=C(\N)c1ccc([N+](=O)[O-])o1,0,0,0,-,0,0
O=c1cc(-c2ccccc2)nc(N2CCN(Cc3ccccc3)CC2)[nH]1,20.6µM,0,0,0,0,18.4µM
O=C(COc1ccc([N+](=O)[O-])cc1)Nc1nnc(-c2cccnc2)s1,0,0,?,0,0,0
O=C(NCc1ccco1)C1CCN(C(=O)N2CCOc3ccccc32)CC1,0,0,-,-,-,0
CC(C)(C)c1cc(NC(=O)Nc2ccccc2)no1,0,-,?,-53.8,0,?
CC(=O)Nc1ccc(S(=O)(=O)N(C)CC(=O)OCC(=O)N(C)c2ccccc2)cc1,0,0,0,0,0,0
CN(Cc1ccc(F)cc1)C(=O)c1cccc(S(=O)(=O)N2CCN(c3ccccc3)CC2)c1,23.1µM,0,18.3µM,0,0,?
O=C(/C=C\c1ccc(-c2cccc([N+](=O)[O-])c2)o1)N1CCOCC1,23.1µM,0,0,0,0,?
CN(C(=O)CC1C(=O)NCCN1Cc1ccc(F)c(F)c1)C1CCCCC1 (centres undefined),0,0,0,0,0,0
CC(C)CC(=O)Nc1nc(=S)ss1,10µM,0,0,0,0,?
CC#CC[N+](C)(C)CCCCCCCCCCCC,0.461µM,0,0,0,0,0.581µM
Cc1ccc(-c2nc(C)sc2CC(=O)Nc2cccc(C)c2C)cc1,?,0,0,0,0,?
CCC(CC)C(=O)N(C)c1c(C)nc2c(OCc3cccc(OC)c3)cccn12,21µM,-,-,0,-,?
COc1ccc(-c2coc(CCC(=O)N3CCN(c4cc(C)ccc4C)CC3)n2)cc1,?,0,0,0,0,?
COCCNC(=S)N/N=C/c1ccc(OCc2ccc(C(=O)OC)cc2)cc1,0,0,0,0,0,0
Cc1ccc(NC(=O)NCc2cccn2C)cc1C,?,-,?,0,0,0
O=C(CN1CCN(C(=O)C2CCN(C(=O)/C=C/c3ccccc3)CC2)CC1)Nc1ccc(F)cc1,?,-,-,-83.4,?,?
Cc1ccc(SCCNC(=O)c2ccccc2)cc1,0,0,0,0,0,0
CCCCCCCCN1C(=O)[C@H](CC(=O)NCc2ccc(OC)c(OC)c2)C[C@@]2(C(=O)OC)CC(C)(C)CC=C12,18µM,-,-,-78,-,18µM
O=C(c1ccccc1)N1c2ncnn2C2(CCCCC2)[C@@H]2CCCC[C@@H]21,?,0,-,-,-,?
SMILES,DT40 TDP1 no CPT,TDP1 block,ELG1 repair inh,IL1B secr inh,Giardia kill,DT40 TDP1 CPT
COc1ccc(OCCn2cnc3ccccc32)cc1,?,0,0,0,0,0
CC#CC#Cc1cccc(=O)o1,?,-,?,-75,0,?
Cc1cccc(C(=O)NCCc2nc3ccccc3n2Cc2ccc(Cl)cc2)c1,?,0,-,-,-,20.6µM
COCCNc1nc(-c2ccccc2)nc2ccccc12,?,0,0,0,0,0
Cc1nc(NC(C)c2ccccc2)c2oc3ccccc3c2n1 (centres undefined),10µM,0,?,0,0,21µM
O=C1C2C3C=CC(C3)C2C(=O)N1CCN1CCN(Cc2ccc([N+](=O)[O-])cc2)CC1 (centres undefined),16µM,0,?,0,0,?
CCN(CC)c1nc(-c2ccccc2)nc2c1sc(=S)n2CC,0,0,0,0,0,0
Cn1nc(-c2ccc(Cl)cc2)c2cc(C(=O)N3CCCC3)sc21,23µM,0,?,0,0,18µM
